{
  "source": "PubChem BioAssay (EPA / NIEHS)",
  "note": "Values joined by “and” are separate entries in the source; they are usually repeats but may differ in a detail not shown here. Identical values can stand only once. Where a structure was tested more than once in an assay, its records may differ in their call. Active and inactive are the calls of the source. The calls were made as follows: active = hit-call score of the fitted dose curve at least 0.9, where 1 is the maximum; inactive = score below 0.9.",
  "data": [
    {"read-out": "Cyclin Dependent Kinase Inhibitor 1A (CDKN1A), CDKN1A (gene 1026)", "assay": "LTEA_HepaRG_CDKN1A: Life Technologies and Expression Analysis (LTEA) Assay for Cyclin Dependent Kinase Inhibitor 1A (CDKN1A) using HepaRG (AID 2283450)", "conditions": "mRNA level, 48 h; actives raise or lower the signal", "description": "LTEA_HepaRG is a cell based, multiplexed-readout assay that uses HepaRG, a human liver cell line, with measurements taken at 48 hours after chemical dosing on a 96-well plate.LTEA_HepaRG_CDKN1A is one of 102 assay component(s) measured in the LTEA HepaRG cell culture assay. It is a marker of Cell proliferation, survival, death.Data from the assay component LTEA_HepaRG_CDKN1A was analyzed into 1 endpoint. This assay endpoint, LTEA_HepaRG_CDKN1A, was analyzed with bidirectional fitting relative to DMSO as the negative control and baseline of activity. Using a type of inducible reporter, measures of mRNA induction for gain or loss-of-signal activity can be used to understand regulation of transcription factor activity. To generalize the intended target to other relatable targets, this assay endpoint is annotated to the cell cycle intended target family, where the subfamily is Cell proliferation, survival, death.\nA total of 1060 chemcials from the ToxCast library were tested in eight-point concentration-response experiments. Cell culture and cytotoxicity assays were conducted at Thermo Fisher Scientific's Custom Services facility (Madison, WI). A single lot of human HepaRG cells (Thermo Fisher Scientific, Frederick, MD) was used for the cell culture experiments. 96-well format collagen type I coated plates of human HepaRG cells were prepared using established methods. Briefly, cryopreserved HepaRG cells were thawed, plated at a density of approximately 100,000 cells/well in HepaRG Thaw, Plate, and General Purpose media (HPRG770, Thermo Fisher Scientific), and incubated for 48 hours. 0.5% DMSO was selected as vehicle control to balance the requisite need of DMSO in HepaRG cultures to maintain differentiation (for example, baseline metabolism, proportions of hepatocytes vs. cholangiocytes), while enabling further hepatic receptor pathway activation (for example, PXR and CAR) in response to chemical exposure. 48 hours after plating, the culture medium was replaced with HepaRG Serum-Free Incudtion Media. Cells were exposed to each test chemical in duplicate and maintained in CO2 incubators for another 48 hours. Chemical plates were thawed to room temperature and 200x concentrations of treatment groups were prepared. 8-point conentration-reponse curves were made with the highest exposure at 100 uM, followed by half-log dilutions, all in 0.5% DMSO. Each test plate contained variouse controls, induction positive controls (1mM phenobarbital), cytotoxicity positive controls ([…] aflatoxin B1), vehicle controls (0.5% DMSO), and total lysis controls (0.5% DMSO). Cell morphology images were taken using an Essen IncuCyte FLR automated microscope, with six 96-well plates imaged in about 24 minutes. Images were captured and exported and JPEG files. Spent culture media was transfered to black-well plates for the LDH assay, and remaining media was sorted at -80 C for later use. Cells were treated with RLT buffer and frozen until shipped for gene expression analysis. Total RNA was isolated from the cell suspension in 75 uL of Buffer RLT (Qiagen, Germantown, MD 20874) by Quintiles/Expression Analysis (Durham, NC) using a custom isolation procedure. Total RNA from each plate well was transferred to a preamplification plate. Fluidigm's 96.96 Dynamic ArrayTM (Fluidigm, Amsterdam, the Netherlands) technology was used for gene expression analyses by quantitative reverse transcription polymerase chain reaction (qRT-PCR, performed by Quintiles/Expression Analysis, Durham, NC)89. Standard TaqManTM Assays (Applied Biosystems/ThermoFisher Scientific, Foster City, CA) were used to assess the expression of 93 genes selected based on their selectivity and sensitivity to important hepatic receptors known to be modulated by environmental chemicals; importance in human hepatocyte functionality; and hepatotoxicity. […]", "values": [
      {"smiles": "C=CCOC(Cn1ccnc1)c1ccc(Cl)cc1Cl", "note": "(stereo not given)", "AC50": "28.6 µM (active)"},
      {"smiles": "C[C@]12CC[C@@H]3c4ccc(O)cc4C[C@@H](CCCCCCCCCS(=O)CCCC(F)(F)C(F)(F)F)[C@H]3[C@@H]1CC[C@@H]2O", "note": "(stereo not given in full)", "outcome": "inactive"},
      {"smiles": "S=C([S-])NCCNC(=S)[S-].[Mn+2]", "outcome": "inactive"},
      {"smiles": "CC(=O)S[C@@H]1CC2=CC(=O)CC[C@]2(C)[C@H]2CC[C@@]3(C)[C@@H](CC[C@@]34CCC(=O)O4)[C@H]12", "outcome": "inactive"},
      {"smiles": "O=C(O)C1(C(=O)Nc2ccc(Cl)cc2Cl)CC1", "outcome": "inactive"},
      {"smiles": "CCCCOCCOCCOCc1cc2c(cc1CCC)OCO2", "outcome": "inactive"},
      {"smiles": "CCN(CC)C(=O)c1cccc(C)c1", "outcome": "inactive"},
      {"smiles": "N#CSCSc1nc2ccccc2s1", "outcome": "inactive"},
      {"smiles": "COc1c(Cl)ccc(Cl)c1C(=O)O", "outcome": "inactive"},
      {"smiles": "CCOC(=O)C(C)Oc1ccc(Oc2cnc3cc(Cl)ccc3n2)cc1", "note": "(stereo not given)", "outcome": "inactive"},
      {"smiles": "CSC(=O)c1cccc2nnsc12", "outcome": "inactive"},
      {"smiles": "CCOC(=O)C(C)Oc1ccc(Oc2nc3ccc(Cl)cc3o2)cc1", "note": "(stereo not given)", "outcome": "inactive"},
      {"smiles": "CC1(C)C(C=C(Cl)Cl)C1C(=O)OCc1cccc(Oc2ccccc2)c1", "note": "(stereo not given)", "outcome": "inactive"},
      {"smiles": "CC(C)CCCCCCc1ccc(O)cc1", "outcome": "inactive"},
      {"smiles": "CCCCOC(=O)[C@@H](C)Oc1ccc(Oc2ccc(C(F)(F)F)cn2)cc1", "outcome": "inactive"},
      {"smiles": "CCOC(=O)NCCOc1ccc(Oc2ccccc2)cc1", "AC50": "83.4 µM (active)"},
      {"smiles": "CCCCC(CC)CN1C(=O)C2C3C=CC(C3)C2C1=O", "note": "(stereo not given)", "AC50": "77.1 µM (active)"},
      {"smiles": "CCCCCCC(C)OC(=O)COc1nc(F)c(Cl)c(N)c1Cl", "note": "(stereo not given)", "outcome": "inactive"},
      {"smiles": "O=C(c1ccc(O)cc1O)c1ccc(O)cc1O", "outcome": "inactive"},
      {"smiles": "CCCCCOC(=O)COc1cc(N2C(=O)C3=C(CCCC3)C2=O)c(F)cc1Cl", "outcome": "inactive"},
      {"smiles": "COC(=O)c1ccccc1C(=O)O", "outcome": "inactive"},
      {"smiles": "COC(=O)c1ccc(I)cc1S(=O)(=O)NC(=O)Nc1nc(C)nc(OC)n1", "outcome": "inactive"},
      {"smiles": "CCCCOC(=O)C(C)Oc1ccc(Oc2ccc(C(F)(F)F)cn2)cc1", "note": "(stereo not given)", "outcome": "inactive"},
      {"smiles": "CCN(Cc1c(F)cccc1Cl)c1c([N+](=O)[O-])cc(C(F)(F)F)cc1[N+](=O)[O-]", "outcome": "inactive"},
      {"smiles": "CC(=O)[C@H]1CC[C@H]2[C@@H]3CCC4=CC(=O)CC[C@]4(C)[C@H]3CC[C@]12C", "AC50": "16.8 µM (active)"},
      {"smiles": "CCCOC(=O)NCCCN(C)C", "outcome": "inactive"},
      {"smiles": "c1ccc2[nH]c(-c3cscn3)nc2c1", "outcome": "inactive"},
      {"smiles": "CCC(C)OC(=O)N1CCCCC1CCO", "note": "(stereo not given)", "outcome": "inactive"},
      {"smiles": "COC(=O)CSc1cc(N=c2sc(=O)n3n2CCCC3)c(F)cc1Cl", "outcome": "inactive"},
      {"smiles": "O=C(c1ccccc1)C1CCCCC1", "outcome": "inactive"},
      {"smiles": "S=C(S)NCCNC(=S)S.[Mn+2].[S-]C([S-])=NCCN=C([S-])[S-].[Zn+2]", "outcome": "inactive", "AC50": "25 µM (active) and 3.66 µM (active)"},
      {"smiles": "C#C[C@]1(O)CC[C@H]2[C@@H]3CCC4=CC(=O)CC[C@@H]4[C@H]3CC[C@@]21CC", "outcome": "inactive"},
      {"smiles": "CCCCC(CC)COC(=O)c1ccccc1C(=O)O", "note": "(stereo not given)", "outcome": "inactive"},
      {"smiles": "CC(C)(c1ccc(O)cc1)c1ccc(O)cc1", "outcome": "inactive"},
      {"smiles": "CCOC(=O)COc1cc(-n2ncc(C(F)(F)F)c(C)c2=O)c(F)cc1Cl", "outcome": "inactive"},
      {"smiles": "CCSC(=O)N(CC(C)C)CC(C)C", "outcome": "inactive"},
      {"smiles": "C#CCOC(=O)[C@@H](C)Oc1ccc(Oc2ncc(Cl)cc2F)cc1", "outcome": "inactive"},
      {"smiles": "CC(C)(C)[C@@H](O)[C@@H](Cc1ccc(Cl)cc1)n1cncn1", "outcome": "inactive"},
      {"smiles": "CCNc1nc(N)nc(Cl)n1", "outcome": "inactive"}
    ]}
  ]
}
